Drawing on ChEMBL document CHEMBL1157539, “Thousands of chemical starting points for antimalarial lead identification” (Nature, 2010), this text covers Inhibition for 14 molecules.

Structures are written as SMILES.

For orientation: Inhibition means the percentage by which the read-out fell short of the control.

The assay has as its system Plasmodium falciparum. Kind of assay: GSK_TCMDC: Inhibition of Plasmodium falciparum 3D7 in whole red blood cells, using parasite LDH activity as an index of growth. Test compounds present at 2uM. The format is functional.
In turn, `COc1cc(CNC[C@@H](O)[C@H](Cc2ccccc2)NC(=O)c2cc(C3CCCC3)cc(N3CCCS3(=O)=O)c2)cc(OC)c1.Cl` showed an Inhibition of 95%. The result for `CC(C)(C)c1cc(Cn2ccnc2)cc(C(C)(C)C)c1O` reads 85%; that for `NC1=NC2(CCCCC2)N(OCCCCCCc2ccccc2)C(N)=N1`, 100%; that for `CC(C)CC1c2[nH]c3ccccc3c2CCN1C(=O)CCc1ccccc1` (centres undefined), 92%. The result for `Cc1ccc(N2C(N)=NC(N)=NC2c2ccccc2)cc1.Cl` (centres undefined) reads 94%; that for `Cc1ccccc1C1CCN(C2CCC(NC(=O)/C=C/c3ccc4c(c3)OC(F)(F)O4)CC2)CC1` (centres undefined), 100%. The result for `Cc1nc2sccn2c1C(=O)NCCc1ccccc1Cl` reads 96%. As for `CC(C)(C)c1ccc(CN2CCC(CNC(=O)c3cc(-c4cccc(Cl)c4)cs3)C2)cc1.O=C(O)C(F)(F)F` (centres undefined), the Inhibition was 100%.

`O=C(c1cnn(-c2ccccc2)c1C(F)(F)F)N1CCN(c2ccnc3cc(Cl)ccc23)CC1` yielded an Inhibition of 89%. For `O=C(O)C(F)(F)F.O=S(=O)(NCCN1CCCC1)c1ccc(-c2ccc(CNCc3ccccc3)cc2)cc1F`, the Inhibition came to 83%. As for `COc1ccc(-c2nonc2NC(=O)c2ccc(OC(C)C)cc2)cc1OC`, the Inhibition was found to be 100%. The result for `O=C(O)C(F)(F)F.c1ccc(-c2ccc(CNCc3ccc(-c4cccc(-c5nc6ccccc6[nH]5)c4)cc3)s2)nc1` reads 98%. `Cc1cccc2nc(-c3cccc(-c4ccc(NC(=O)COC(C)C)cc4)c3)[nH]c12`: the Inhibition amounted to 82%.

As for `CC(=O)N[C@H](C(=O)Nc1ccc(-c2ccc(-c3nc4cc(C(F)(F)F)ccc4[nH]3)s2)cc1)C(C)C`, the Inhibition is given as 88%.
